Measured values published in PubChem BioAssay AID1159580 (chemical genetic matrix, 2015).
Values joined by “and” are separate entries in the source; they are usually repeats but may differ in a detail not shown here. Identical values can stand only once. Out of some 5,500 compounds screened, about 2,000 (36%) were called active. Not shown: some 18% with an inconclusive outcome. No stated cut-off is given here; in the data, active means normalized growth mostly below about 0.91 (no sharp cut-off); inconclusive means no clear call, values can overlap the other calls; inactive means mostly above about 0.92. The list shows a part of the results.

Assay: chemical genetic growth profiling, strain panel (AID 1159580);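 further: tested at 20 µM; growth read once vehicle control cultures reached saturation at 30 °C; 1 = growth at the plate median or of vehicle wells; lower values mean less growth of the strain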
Details: S. cerevisiae deletion strains, growth OD

Measured: normalized growth

CC(C)=CCC/C(C)=C/CO
inactive: locus YAL013W, strain DEP1, hits give low values 1.01 | locus YAL021C, strain ccr4, hits give low values 1.02 | locus YAL026C, strain drs2, hits give low values 0.98 | locus YAL030W, strain snc1, hits give low values 0.995 | locus YBL061C, strain skt5, hits give low values 0.986 | locus YBR009C, strain hhf1, hits give low values 1.01 | locus YBR021W, strain FUR4, hits give low values 1 | locus YBR023C, strain chs3, hits give low values 1 | locus YBR171W, strain sec66, hits give low values 0.973 | locus YBR229C, strain ROT2, hits give low values 1.02 | locus YBR231C, strain swc5, hits give low values 1.02 | locus YBR279W, strain paf1, hits give low values 1.01 | locus YCL011C, strain gbp2, hits give low values 0.972 | locus YCL016C, strain dcc1, hits give low values 1.02 | locus YCL029C, strain bik1, hits give low values 0.988 | locus YCL069W, strain vba3, hits give low values 0.986 | locus YCR088W, strain abp1, hits give low values 0.976 | locus YDL005C, strain med2, hits give low values 0.979 | locus YDL035C, strain GPR1, hits give low values 1.01 | locus YDL040C, strain nat1, hits give low values 0.977 | locus YDL074C, strain BRE1, hits give low values 0.994 | locus YDL101C, strain DUN1, hits give low values 1.01 | locus YDL134C, strain PPH21, hits give low values 1.02 | locus YDL185W, strain tfp1, hits give low values 0.985 | locus YDL192W, strain arf1, hits give low values 1 | locus YDR001C, strain nth1, hits give low values 0.992 | locus YDR069C, strain doa4, hits give low values 0.984 | locus YDR101C, strain arx1, hits give low values 0.978 | locus YDR137W, strain rgp1, hits give low values 0.982 | locus YDR150W, strain NUM1, hits give low values 1.01 | locus YDR159W, strain sac3, hits give low values 0.937 | locus YDR162C, strain NBP2, hits give low values 1.01 | locus YDR195W, strain ref2 0.968 | locus YDR297W, strain sur2, hits give low values 0.987 | locus YDR318W, strain mcm21, hits give low values 0.995 | locus YDR334W, strain swr1, hits give low values 0.99 | locus YDR335W, strain msn5, hits give low values 0.987 | locus YDR388W, hits give low values 0.987 | locus YDR392W, strain spt3, hits give low values 0.929 | locus YDR502C, strain sam2, hits give low values 0.989 | locus YEL003W, strain gim4, hits give low values 0.986 | locus YEL037C, strain rad23, hits give low values 0.978 | locus YEL061C, strain CIN8 (second series), hits give low values 0.975 | locus YEL061C, strain CIN8, hits give low values 1.01 | locus YER015W, strain faa2, hits give low values 0.982 | locus YER016W, strain bim1, hits give low values 0.98 | locus YER110C, hits give low values 0.985 | locus YER111C, strain swi4, hits give low values 0.988 | locus YER155C, strain BEM2 (second series), hits give low values 1.02 | locus YER155C, strain BEM2, hits give low values 1.01 | locus YER167W, strain BCK2, hits give low values 1.01 | locus YFR010W, strain ubp6, hits give low values 0.978 | locus YGL078C, strain dbp3, hits give low values 0.984 | locus YGL086W, strain mad1, hits give low values 0.992 | locus YGL167C, strain pmr1, hits give low values 0.986 | locus YGL173C, strain kem1, hits give low values 0.958 | locus YGL227W, strain vid30, hits give low values 0.981 | locus YGL240W, strain doc1, hits give low values 0.967 | locus YGL248W, strain PDE1, hits give low values 1.03 | locus YGL253W, strain hxk2, hits give low values 0.961 | locus YGR078C, strain PAC10, hits give low values 1 | locus YGR135W, strain pre9, hits give low values 0.988 | locus YGR229C, strain SMI1, hits give low values 0.998 | locus YGR252W, strain gcn5, hits give low values 1.03 | locus YHR013C, strain ard1, hits give low values 1 | locus YHR027C, strain rpn1, hits give low values 0.977 | locus YHR030C, strain SLT2, hits give low values 1.01 | locus YHR079C, strain IRE1 (second series), hits give low values 0.993 | locus YHR079C, strain IRE1, hits give low values 0.994 | locus YHR094C, strain hxt1, hits give low values 0.995 | locus YHR129C, strain ARP1, hits give low values 1.01 | locus YHR142W, strain chs7, hits give low values 0.998 | locus YHR200W, strain rpn10, hits give low values 1 | locus YIL066C, strain RNR3, hits give low values 1.01 | locus YIL073C, strain SPO22, hits give low values 0.989 | locus YIL125W, strain kgd1, hits give low values 1 | locus YIR030C, strain dcg1, hits give low values 0.993 | locus YJL092W, strain hpr5, hits give low values 0.985 | locus YJL095W, strain BCK1 (second series), hits give low values 0.982 | locus YJL095W, strain BCK1, hits give low values 1 and 0.989 | locus YJL115W, strain asf1, hits give low values 0.993 | locus YJL129C, strain trk1, hits give low values 0.981 | locus YJL134W, strain LCB3, hits give low values 1.01 | locus YJL154C, strain vps35, hits give low values 0.988 | locus YJL164C, strain tpk1, hits give low values 1.02 | locus YJL166W, strain qcr8, hits give low values 1.01 | locus YJL168C, strain set2, hits give low values 0.992 | locus YJL187C, strain SWE1 (second series), hits give low values 1.01 | locus YJL187C, strain SWE1, hits give low values 0.993 | locus YJR043C, strain POL32, hits give low values 0.986 | locus YJR066W, strain TOR1, hits give low values 0.994
